About 83,000 compounds went through this panel and 20% of them were active in at least one assay; those are over-represented in the sample as a whole.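 A percent growth of 40 corresponds to 60% growth inhibition; 0 means no net growth; -100 means all cells died. Active threshold: below 10.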 Calls of active or inactive are those of the source.
What was measured:
Test in all cases: NCI-60 one-dose screen, 48 h (100 = growth as untreated, 0 = no growth, -100 = all killed)
Settings in all cases: 10 µM unless noted
[1] = test system: SK-MEL-2 melanoma
[2] = test system: EKVX NSCLC
[3] = test system: SN12C renal
[4] = test system: UO-31 renal
[5] = test system: TK-10 renal
[6] = test system: ACHN renal
[7] = test system: A498 renal
[8] = test system: MOLT-4 leukemia
[9] = test system: SR leukemia
[10] = test system: RPMI-8226 leukemia
[11] = test system: OVCAR-8 ovarian
[12] = test system: OVCAR-5 ovarian
[13] = test system: OVCAR-4 ovarian
[14] = test system: SK-OV-3 ovarian
[15] = test system: IGROV1 ovarian
[16] = test system: OVCAR-3 ovarian
[17] = test system: HS 578T breast
[18] = test system: NCI/ADR-RES ovarian
[19] = test system: T-47D breast
[20] = test system: CCRF-CEM leukemia

Measured: growth

COc1ccc2cc(/C=C3\N=C(c4cc(OC)c(OC)c(OC)c4)OC3=O)c(OC)nc2c1
inactive: [1] 106% | [2] 103% | [3] 94.2% | [4] 95.8% | [5] 106% | [6] 101% | [7] 99.5% | [8] 94.8% | [9] 95.8% | [10] 104% | [11] 98.4% | [12] 108% | [13] 101% | [14] 96.5% | [15] 109% | [16] 109% | [17] 97.2% | [18] 105% | [19] 96.5%

NC(=O)CN1C(=O)c2ccccc2C1=O
inactive: [1] 108% | [2] 104% | [3] 97.7% | [4] 90.4% | [5] 103% | [6] 105% | [7] 92% | [20] 96.6% | [9] 87.8% | [10] 105% | [11] 103% | [12] 102% | [13] 110% | [14] 106% | [15] 105% | [16] 106% | [17] 104% | [18] 102% | [19] 89.9%

Cc1[nH]c2ncnc(Oc3ccc(NC(=O)Nc4ccc(Cl)c(C(F)(F)F)c4)cc3)c2c1C
inactive: [1] 61.2% | [2] 43% | [3] 69% | [4] 70.1% | [5] 81.1% | [6] 39.9% | [7] 76% | [20] 24.1% | [10] 44.7% | [11] 52% | [12] 98% | [13] 90.1% | [14] 91.9% | [15] 54.6% | [16] 56.3% | [17] 73.8% | [18] 64.5% | [19] 36.9%
active: [9] 9.11%

COc1cc(C(C)c2ccc3c(ccn3C)c2)cc(OC)c1OC (centres undefined)
active: [7] 8.95% | [16] -16.4%
inactive: [1] 30.5% | [2] 34.9% | [3] 32.6% | [4] 35.2% | [5] 71.3% | [6] 28.5% | [20] 16.3% | [9] 13.8% | [10] 15.8% | [11] 11.5% | [12] 63.1% | [13] 37.5% | [14] 17.7% | [15] 18.8% | [17] 35.1% | [18] 13% | [19] 57.3%

CCn1cc(C(=O)O)c(=O)c2cc(F)c(N3CCN(CC(=O)Nc4ccc(/C(C)=N/OC)cc4)CC3)cc21
inactive: [1] 109% | [2] 95.5% | [3] 101% | [4] 79.9% | [5] 101% | [6] 103% | [7] 92.9% | [8] 96.4% | [9] 82.6% | [10] 105% | [11] 92.3% | [12] 101% | [13] 103% | [14] 85.1% | [15] 94.6% | [16] 97.6% | [17] 94.7% | [18] 97.8% | [19] 70.3%

CCCCN(CCCC)CC(CN(CC)CC)OC(=O)Nc1ccccc1 (centres undefined)
inactive: [1] 99.4% | [2] 91.7% | [3] 94.4% | [4] 69.7% | [5] 85.5% | [6] 99.2% | [7] 117% | [20] 98.1% | [9] 86.3% | [10] 96.7% | [11] 106% | [12] 76.7% | [13] 77.1% | [14] 87.4% | [15] 57% | [16] 108% | [17] 113% | [18] 82.4% | [19] 92.2%

NC(=O)C(O)(c1ccccc1)c1ccccc1
inactive: [1] 105% | [2] 100% | [3] 99% | [4] 93.8% | [5] 97.3% | [6] 108% | [7] 84.9% | [8] 98.6% | [9] 83% | [10] 93.2% | [11] 98.2% | [12] 110% | [13] 101% | [14] 97.2% | [15] 111% | [17] 97.1% | [18] 102% | [19] 90.1%
active: [16] -48.6%

Cc1ccc(C(=O)/C(=C/c2ccc([N+](=O)[O-])cc2)S(=O)Cc2ccccc2)cc1 (centres undefined)
active: [3] -41.1% | [4] -83.7% | [5] 6.85% | [6] -52.8% | [8] 1.79% | [9] 0.101% | [10] -13% | [15] -7.98% | [16] 0.0452% | [17] -2.56% | [19] -38.3%
inactive: [1] 57.9% | [2] 30.3% | [7] 41% | [11] 18.5% | [12] 39.5% | [13] 35% | [14] 80.2% | [18] 14.3%

[2H]c1cc2c(c([2H])c1F)/C(=C/c1[nH]c(C)c(C(=O)NCCN(CC)CC)c1C)C(=O)N2
active: [9] 0.469%
inactive: [1] 14.7% | [2] 44.7% | [3] 24.4% | [4] 12.3% | [5] 62.1% | [6] 25.4% | [7] 52.6% | [20] 69.5% | [10] 30.2% | [11] 63.1% | [12] 28.7% | [13] 40.6% | [14] 14.5% | [15] 30.4% | [16] 73.3% | [17] 44.9% | [18] 65.7% | [19] 68.7%

Cc1nccc2c3ccc(OCc4cn(-c5ccccc5)nn4)cc3n(CCCc3ccccc3)c12
inactive: [1] 91.7% | [2] 69.9% | [3] 75.6% | [4] 54.6% | [5] 71.6% | [6] 72% | [7] 53.8% | [20] 77.4% | [9] 33.5% | [10] 31.6% | [11] 55.6% | [12] 91.2% | [13] 71.2% | [14] 69.7% | [15] 89.1% | [16] 68.6% | [17] 65.5% | [18] 70.4% | [19] 78.4%

CN(C)c1ccc(-c2ccc3[nH]c(=O)nc(-c4ccc(F)cc4)c3c2)cn1
active: [16] 6.67%
inactive: [1] 30.8% | [2] 55.9% | [3] 45.3% | [4] 52.9% | [5] 73.7% | [6] 52.3% | [7] 18.5% | [8] 28.1% | [9] 18.3% | [10] 46.9% | [11] 43.5% | [12] 79.9% | [13] 66.5% | [14] 36.2% | [15] 53.8% | [17] 28.5% | [18] 51.7% | [19] 36.6%

O=C(CCCC(=O)Nc1ccc(-n2nnc3cc(Cl)c(Cl)cc32)cc1)Nc1ccc(-n2nnc3cc(Cl)c(Cl)cc32)cc1
active: [13] -5.56%
inactive: [1] 53.8% | [2] 64.4% | [3] 40.5% | [4] 79.8% | [5] 84% | [6] 66.2% | [7] 36.5% | [8] 91.1% | [9] 51.2% | [10] 81.1% | [11] 25.5% | [12] 87.6% | [14] 31% | [15] 59.8% | [16] 56.1% | [17] 49.8% | [18] 84.5% | [19] 36.7%

Cc1nc2sc(C(=O)Nc3ccccc3)c(N)c2cc1C(C)O (centres undefined)
inactive: [1] 39.3% | [2] 76.1% | [3] 43.2% | [4] 61.6% | [5] 65.9% | [6] 54.2% | [7] 36.3% | [8] 25.7% | [9] 11.7% | [10] 16.9% | [11] 36.4% | [12] 51.3% | [13] 64.5% | [14] 31% | [15] 40.2% | [16] 21.8% | [17] 44.9% | [18] 15.4% | [19] 44.6%

CSc1nc(-c2ccco2)c2c(N)[nH]nc2n1
inactive: [1] 99.3% | [2] 81.2% | [3] 109% | [4] 88.3% | [5] 105% | [6] 101% | [7] 66.4% | [20] 111% | [9] 76.1% | [10] 109% | [11] 108% | [12] 109% | [13] 109% | [14] 98.6% | [15] 109% | [16] 116% | [17] 108% | [18] 103% | [19] 75.7%

C=C(C)[C@@H]1CC[C@]2(C(=O)O)CC[C@]3(C)[C@H](CC[C@@H]4[C@@]5(C)C[C@@H](CC#Cc6ccc(Cl)cc6)C(=O)C(C)(C)[C@@H]5CC[C@]43C)[C@@H]12
active: [1] -18.9% | [7] -15.1%
inactive: [2] 40% | [3] 27.8% | [4] 60.5% | [5] 59.7% | [6] 48.2% | [8] 26.7% | [9] 49.9% | [10] 22.5% | [11] 48.1% | [12] 70.9% | [13] 29.1% | [14] 61.5% | [15] 70.1% | [16] 46.6% | [17] 55.3% | [18] 71.7% | [19] 39.4%

CN1CCN(S(=O)(=O)O[C@@H]2C(=O)N(c3cc4c5ccccc5ccc4c4ccccc34)[C@H]2c2ccc(F)cn2)CC1
inactive: [1] 92.8% | [2] 85% | [3] 92.2% | [4] 66.6% | [5] 94.6% | [6] 92.1% | [7] 80.4% | [20] 74.8% | [9] 52.5% | [10] 79.7% | [11] 85.7% | [12] 108% | [13] 99.1% | [14] 97.9% | [15] 87.8% | [16] 88.4% | [17] 84.1% | [18] 92.2% | [19] 78.9%
